Hits are enriched below; roughly 2.7% of the tested compounds scored in any of these assays.
LDHA inh: qHTS assay for inhibitors of human lactate dehydrogenase | L-lactate dehydrogenase A chain (Homo sapiens), P00338 | purified LDHA, NADH/diaphorase-resazurin fluorescence; hits give low values | activity change, % (values are at about 110 or 230 µM) | actives 0.15% (n = 480,000) | AID 1347041, 2019; in the data active = activity change below about -30%; inconclusive = mostly about -25% to -30%;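 also: plate controls were DMSO wells for no effect and wells without enzyme for full effect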
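LDH5 2 nM; NADH 0.06 mM, pyruvate 0.2 mM; 200 mM Tris pH 7.4, EDTA, Tween-20; 5 min RT. Detection: diaphorase 0.133 mg/mL + resazurin 37 µM, fluorescence ex540/em590 at 0 and 20 min; normalized to enzyme-free and DMSO wells.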
12-LOX inh: Primary qHTS assay for inhibitors of human arachidonate 12S-lipoxygenase (ALOX12): Round 2; Potency, µM (series often up to 108 µM), for inactives: top-dose activity change, negative = inhibition, hits mostly inhibitors; AID 1671190, 2021; purified 12hLO, xylenol orange hydroperoxide absorbance; Polyunsaturated fatty acid lipoxygenase ALOX12 (Homo sapiens), P18054; actives 1.1% (n = 580,000); also: potency is read from the fitted curve at half-maximal effect; % is scaled to controls: 0 for no effect and ±100 for the full control effect
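Hydroperoxide product was detected by ferrous iron/xylenol orange as the 573 to 405 nm absorbance ratio. Arachidonic acid at 40 uM (final) was turned over for 30 min at room temperature by 150 nM human 12hLO, pH 7.0 Hepes buffer, after 15 min compound preincubation.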
Nrf2 ARE act: qHTS of Nrf2 Activators. AREc32 ARE-luciferase reporter (MCF7-derived line), luminescence, 24 h. Potency, µM (highest dose often 46.1 µM), inactives show at the top dose activation, usual class: activators. actives 0.31% (n = 410,000). AID 624171, 2012; also: potency is read from the fitted curve at half-maximal effect; % of control where 0% means no effect; nearly all actives have a fitted effect of over 65% in size
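Cells of the AREc32 ARE-luciferase line are plated in OPTI-MEM containing 5% FBS and left overnight at 37 deg C. Compounds are pinned in, incubation continues 24 hr, and firefly luciferase signal is then measured.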
A549 viability: Nrf2 qHTS screen for inhibitors: counterscreen for cytotoxicity; A549 ARE-Fluc cells, CellTiter-Fluor viability, 18-24 h; Potency, µM (highest dose often 46 µM), inactives show at the highest dose activity change, negative = cytotoxicity, usual class: inhibitors; actives 0.16% (n = 390,000); AID 504648, 2011; also: potency is read from the fitted curve at half-maximal effect; % is scaled to controls: 0 for no effect and ±100 for the full control effect
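A549 ARE_Fluc cells in 5% FBS OPTI-MEM were exposed to compounds in concentration-response for 18-24 h at 37 deg C. Viability was read by CellTiter-Fluor fluorescence (Ex 405/Em 525) after 30 min, before the luciferase read.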
Nrf2 block: Nrf2 qHTS screen for inhibitors; actives 2.1% (n = 360,000); Potency, µM (series often up to 46 µM), inactives show at the top dose activity change, negative = inhibition, usual class: inhibitors; A549 ARE-Fluc reporter, luciferase luminescence, 18-24 h; also: potency is read from the fitted curve at half-maximal effect; % is scaled to controls: 0 for no effect and ±100 for the full control effect; nearly all actives have a fitted effect of over 60% in size
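Cells were seeded and rested 2 h, then exposed to compounds for 18-24 h. CellTiter-Fluor was read first as a viability measure. BugLite was added 15 min before the final luminescent read of ARE-luciferase activity in A549 cells.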
mIDH1 inhibitor: qHTS for Inhibitors of mutant isocitrate dehydrogenase 1 (IDH1): qHTS | actives 0.093% (n = 390,000) | IDH1-R132H enzyme, NADPH consumption, diaphorase/resazurin fluorescence | AID 602179, 2012 | Isocitrate dehydrogenase [NADP] cytoplasmic (Homo sapiens), O75874 | Potency, µM (series often up to 76.6 µM), inactives show top-dose activity change, negative = inhibition, most hits filed as inhibitors; also: potency is read from the fitted curve at half-maximal effect; % is scaled to controls: 0 for no effect and ±100 for the full control effect; nearly all actives have a fitted effect of over 65% in size
Target sequence (O75874 whole entry R132H, stated change not applied): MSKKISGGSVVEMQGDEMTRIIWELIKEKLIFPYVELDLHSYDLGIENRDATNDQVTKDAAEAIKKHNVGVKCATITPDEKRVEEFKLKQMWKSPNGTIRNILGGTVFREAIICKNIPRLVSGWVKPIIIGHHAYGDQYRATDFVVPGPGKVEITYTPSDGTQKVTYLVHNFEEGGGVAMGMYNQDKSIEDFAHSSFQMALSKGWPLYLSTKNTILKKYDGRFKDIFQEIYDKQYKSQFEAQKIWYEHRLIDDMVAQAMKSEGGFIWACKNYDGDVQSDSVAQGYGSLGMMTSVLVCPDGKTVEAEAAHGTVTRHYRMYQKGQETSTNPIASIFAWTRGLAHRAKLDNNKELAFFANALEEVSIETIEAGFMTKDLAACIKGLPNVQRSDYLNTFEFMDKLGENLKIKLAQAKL
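IDH1-R132H (0.5 ug/mL dispensed) in pH 7.5 Tris buffer was preincubated 30 min with compound, then given a substrate mix of 0.016 mM NADPH and 2 mM alpha-KG for 80 min at room temperature; remaining NADPH was read by diaphorase/resazurin fluorescence.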
Active calls of the source: *; ? = inconclusive; / = no result given; [ ] = another dose, or the depositor's remark. Unless noted, calls follow the shape of the dose curve; as a rule, active = well fitted curve in the direction sought with a large enough effect; inconclusive = small, poorly fitted or top-dose-only effect, or another doubt; inactive = no such curve, though single readings can be large; an effect the other way counts as inactive or inconclusive.

SMILES | LDHA inh | 12-LOX inh | Nrf2 ARE act | A549 viability | Nrf2 block | mIDH1 inhibitor
O=c1c2nc(Nc3ccc(C(F)(F)F)cc3)ccc2ncn1C1CC1 | / | 1%[176 µM] | / | / | / | /
COc1ccccc1/C=N\Nc1ccccc1[N+](=O)[O-] | 3 | 43% | ? | -12% | ? | 6%
c1ccc(CSc2ncnc3sccc23)cc1 | -3 | 1% | 11µM* | 0% | 9% | 1%
Cc1cccc(N2CCN(C(=O)C3CCCCC3)CC2)c1C | 5 | 6% | -1% | 10% | -15% | 5%
FC(F)(F)c1cccc(NC(=S)NCCc2c[nH]c3ccccc23)c1 | 0 | 40µM* | / | / | / | /
COc1cc(OC)c2c(C)c(CC(=O)NCCc3ccccc3F)c(=O)oc2c1 | 0 | ? | / | / | / | /
NC(=S)NNc1ccnc2cc(Cl)ccc12 | -9 | 5.6µM* | 6% | 0% | -4% | -3%
COc1ccc(-c2csc(NC(=O)C3CCCCN3S(=O)(=O)c3ccccc3)n2)cc1 (centres undefined) | -5 | 0% | 3% | -30% | 23µM* | -2%
CSC1=N/C(=C\c2ccccc2)C(=O)N1C | 1 | -2% | 11µM* | -3% | 9% | 6%
CCOc1cccc2sc(=NC(=O)c3ccco3)n(CC(=O)OC)c12 | -8 | -11% | 15% | -8% | -4% | 15%
Cc1cccc(NC(=O)CSc2ncnc3sc(C)c(C)c23)n1 | -2 | -14% | 10% | -4% | ? | 3%
Cc1nc(SCC(=O)Nc2nc3ccccc3s2)c(C#N)c(C)c1C | -5 | -8% | -2% | 14% | 4.6µM* | -1%
O=C(O)CN1C(=O)/C(=C\c2ccccc2OCc2ccccc2)SC1=S | -9 | ? | 0% | / | / | -9%
CCC1CN(C(=O)Cn2cnc3sccc3c2=O)CCO1 (centres undefined) | -16 | 15% | / | / | / | /
S=C(NCC1CCCO1)Nc1ccc(Nc2ccccc2)cc1 (centres undefined) | -3 | ? | 3% | -22% | 15µM* | 4%
Cc1cccc(C(C)C)c1NC(=O)CSc1ccccc1Cl | 11 | -43% | / | / | / | /
Cc1ccc(NS(=O)(=O)c2ccc3c(c2)CC(C)N3C(=O)C2CCC2)cc1Cl (centres undefined) | 1 | -50% | 2% | -16% | 21µM* | 7%
Cc1ccc2c(C(=O)NCc3ccccc3C(F)(F)F)cc(NC(=O)C(C)C)cc2n1 | / | 6% | / | / | / | /
Cn1c(=O)c2[nH]c(NCc3ccc4c(c3)OCO4)nc2n(C)c1=O | 6 | -1% | / | / | / | /
O=C(NC1CCCCC1)c1ccccc1-c1ncc(-c2ccccc2F)o1 | ? | 15% | / | / | / | /
Cc1sc(NC(=O)c2cccs2)c(C(N)=O)c1C | -2 | ? | 10µM* | 3% | ? | 8%
CCOC1CCCc2oc(-c3ccc(OC)cc3)c(C(=O)NCCCCO)c21 (centres undefined) | 0 | 13µM* | 1% | / | / | /
CC(C)Oc1ccc(CNS(=O)(=O)c2csc(C(N)=O)c2)cc1 | -7 | 1% | 0% | 3% | 15µM* | 10%
CS(=O)(=O)N1CCCc2cc(C(=O)CSc3ccc(F)c(F)c3)ccc21 | 0 | ? | / | / | / | /
N#Cc1ccccc1NC(=O)c1ccccc1Oc1ccccc1 | 5 | 9% | / | / | / | /
SMILES | LDHA inh | 12-LOX inh | Nrf2 ARE act | A549 viability | Nrf2 block | mIDH1 inhibitor
CCOC(=O)c1cccc(NC(=O)Nc2ccc3c(c2)N(C)C(=O)c2ccccc2S3)c1 | -7 | -17% | 0% | -20% | 21µM* | ?
Cc1ccc2c(CSc3nnnn3-c3ccc(O)cc3)cc(=O)oc2c1C | 0 | ? | / | / | / | /
O=C(O)CCN1CCN(CCC(=O)O)CC1 | -2 | ? | / | / | / | /
CN(CC(=O)Nc1ccc(F)cc1)C(=O)C1CCN(S(=O)(=O)c2ccc3c(c2)OCCO3)CC1 | -10 | 11% | 0% | -1% | ? | -13%
COc1ccccc1-c1cc(-c2ccc(=O)[nH]c2)c2cncn2c1 | / | 22µM* | / | / | / | /
Cc1cc(C)c[n+](C2=C([O-])c3ccccc3C(=O)/C2=N\S(=O)(=O)c2cccs2)c1 | 10 | -3% | 0% | ? | 21µM* | 18%
S=C(NCCSc1ccc(Cl)cc1)NCCc1ccccc1 | 0 | 40µM* | / | / | / | /
NC(=O)NN=Cc1ccc([N+](=O)[O-])o1 | / | -24%[57.4 µM] | / | / | / | /
